We go through 13 compounds from ChEMBL document CHEMBL1961873, “Compounds: GSK PKIS; Assays: Nanosyn kinase panel” (2012).

For assay [1], the target named is Serine/threonine-protein kinase PAK 6 (Homo sapiens) (UniProt Q9NQU5). The note with it: at 1 µM.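 Also: values are mean percent inhibition of PAK6 kinase.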
Assay [2] relates to Tyrosine-protein kinase ABL1 (Homo sapiens), P00519 [E255K]. The note with it: at 0.1 µM.
Assay [3] has the same test system. The following applies: at 1 µM.
Assay [4] concerns Tyrosine-protein kinase ABL1 (Homo sapiens), P00519 [H396P]. The note with it: at 0.1 µM.
Assay [5] has the same test system. The note with it: at 1 µM.
The test system of assay [6] is Tyrosine-protein kinase ABL1 (Homo sapiens), P00519 [M351T]. The following applies: at 0.1 µM.
For assay [7] the test system is unchanged. The following applies: at 1 µM.
The subject of assay [8] is Tyrosine-protein kinase ABL1 (Homo sapiens), P00519 [Q252H]. The following applies: at 0.1 µM.
For assay [9] the test system is unchanged. The note with it: at 1 µM.
Assay [10] concerns Tyrosine-protein kinase ABL1 (Homo sapiens), P00519 [T315I]. The note with it: at 0.1 µM.
For assay [11] the test system is unchanged. The following applies: at 1 µM.
Assay [12] concerns Tyrosine-protein kinase ABL1 (Homo sapiens), P00519 [Y253F]. The note with it: at 0.1 µM.
Assay [13] shares this test system. The note with it: at 1 µM.
Assay [14] addresses Tyrosine-protein kinase ABL1 (Homo sapiens) (UniProt P00519). The following applies: at 0.1 µM.
The target is the same in assay [15]. The following applies: at 1 µM.
The target in assay [16] is ALK tyrosine kinase receptor (Homo sapiens) (UniProt Q9UM73). The following applies: at 0.1 µM.
ALK tyrosine kinase receptor (Homo sapiens), sequence (Q9UM73 19-1620 limits assumed): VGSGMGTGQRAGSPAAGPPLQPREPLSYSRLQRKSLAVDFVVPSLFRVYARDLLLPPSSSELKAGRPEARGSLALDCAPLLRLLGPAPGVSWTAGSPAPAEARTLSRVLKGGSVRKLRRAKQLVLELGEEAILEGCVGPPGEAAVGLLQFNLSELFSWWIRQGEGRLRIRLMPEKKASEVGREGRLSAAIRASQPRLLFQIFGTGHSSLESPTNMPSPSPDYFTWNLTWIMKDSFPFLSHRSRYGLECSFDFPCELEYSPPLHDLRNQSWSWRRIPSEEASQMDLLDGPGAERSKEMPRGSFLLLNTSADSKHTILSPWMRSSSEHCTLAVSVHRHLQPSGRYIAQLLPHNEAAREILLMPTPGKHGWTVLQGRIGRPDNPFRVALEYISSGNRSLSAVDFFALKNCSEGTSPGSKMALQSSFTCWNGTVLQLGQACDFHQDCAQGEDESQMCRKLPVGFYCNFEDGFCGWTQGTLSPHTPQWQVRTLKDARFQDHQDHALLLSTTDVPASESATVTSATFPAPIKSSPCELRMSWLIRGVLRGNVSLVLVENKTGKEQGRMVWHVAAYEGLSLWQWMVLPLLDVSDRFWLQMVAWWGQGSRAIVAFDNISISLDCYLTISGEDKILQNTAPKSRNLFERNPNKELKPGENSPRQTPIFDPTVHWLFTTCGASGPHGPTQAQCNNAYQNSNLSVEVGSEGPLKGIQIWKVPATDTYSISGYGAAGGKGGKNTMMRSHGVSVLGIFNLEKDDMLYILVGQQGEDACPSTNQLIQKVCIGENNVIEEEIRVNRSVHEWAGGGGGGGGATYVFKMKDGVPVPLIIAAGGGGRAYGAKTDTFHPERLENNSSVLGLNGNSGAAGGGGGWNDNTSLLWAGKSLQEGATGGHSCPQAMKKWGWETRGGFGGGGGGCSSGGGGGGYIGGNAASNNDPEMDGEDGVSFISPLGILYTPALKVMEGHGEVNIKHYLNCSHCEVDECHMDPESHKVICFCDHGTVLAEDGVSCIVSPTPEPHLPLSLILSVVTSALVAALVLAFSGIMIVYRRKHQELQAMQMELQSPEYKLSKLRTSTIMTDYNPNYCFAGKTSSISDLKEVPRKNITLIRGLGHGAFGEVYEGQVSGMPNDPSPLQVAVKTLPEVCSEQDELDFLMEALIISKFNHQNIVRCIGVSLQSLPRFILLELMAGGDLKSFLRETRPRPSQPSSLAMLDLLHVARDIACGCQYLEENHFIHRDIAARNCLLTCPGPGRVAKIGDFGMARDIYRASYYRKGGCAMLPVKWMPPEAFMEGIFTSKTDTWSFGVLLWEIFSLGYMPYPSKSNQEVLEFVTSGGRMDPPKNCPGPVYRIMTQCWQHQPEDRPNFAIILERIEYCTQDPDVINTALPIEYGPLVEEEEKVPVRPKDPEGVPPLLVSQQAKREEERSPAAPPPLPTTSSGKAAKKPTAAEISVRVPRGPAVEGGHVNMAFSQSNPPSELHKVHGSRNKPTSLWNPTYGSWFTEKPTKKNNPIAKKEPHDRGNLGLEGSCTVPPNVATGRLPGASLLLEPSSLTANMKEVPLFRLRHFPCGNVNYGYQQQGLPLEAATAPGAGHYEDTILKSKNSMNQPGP
Assay [17] shares this target. The following applies: at 1 µM.
Assay [18] has as its target Tyrosine-protein kinase ABL2 (Homo sapiens) (UniProt P42684). The note with it: at 0.1 µM.
For assay [19] the target is unchanged. The note with it: at 1 µM.
The target of assay [20] is Tyrosine-protein kinase receptor UFO (Homo sapiens) (UniProt P30530). The note with it: at 0.1 µM.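 Also: values are mean percent inhibition of AXL from the GSK PKIS screen.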
Tyrosine-protein kinase receptor UFO (Homo sapiens), sequence (P30530 whole entry): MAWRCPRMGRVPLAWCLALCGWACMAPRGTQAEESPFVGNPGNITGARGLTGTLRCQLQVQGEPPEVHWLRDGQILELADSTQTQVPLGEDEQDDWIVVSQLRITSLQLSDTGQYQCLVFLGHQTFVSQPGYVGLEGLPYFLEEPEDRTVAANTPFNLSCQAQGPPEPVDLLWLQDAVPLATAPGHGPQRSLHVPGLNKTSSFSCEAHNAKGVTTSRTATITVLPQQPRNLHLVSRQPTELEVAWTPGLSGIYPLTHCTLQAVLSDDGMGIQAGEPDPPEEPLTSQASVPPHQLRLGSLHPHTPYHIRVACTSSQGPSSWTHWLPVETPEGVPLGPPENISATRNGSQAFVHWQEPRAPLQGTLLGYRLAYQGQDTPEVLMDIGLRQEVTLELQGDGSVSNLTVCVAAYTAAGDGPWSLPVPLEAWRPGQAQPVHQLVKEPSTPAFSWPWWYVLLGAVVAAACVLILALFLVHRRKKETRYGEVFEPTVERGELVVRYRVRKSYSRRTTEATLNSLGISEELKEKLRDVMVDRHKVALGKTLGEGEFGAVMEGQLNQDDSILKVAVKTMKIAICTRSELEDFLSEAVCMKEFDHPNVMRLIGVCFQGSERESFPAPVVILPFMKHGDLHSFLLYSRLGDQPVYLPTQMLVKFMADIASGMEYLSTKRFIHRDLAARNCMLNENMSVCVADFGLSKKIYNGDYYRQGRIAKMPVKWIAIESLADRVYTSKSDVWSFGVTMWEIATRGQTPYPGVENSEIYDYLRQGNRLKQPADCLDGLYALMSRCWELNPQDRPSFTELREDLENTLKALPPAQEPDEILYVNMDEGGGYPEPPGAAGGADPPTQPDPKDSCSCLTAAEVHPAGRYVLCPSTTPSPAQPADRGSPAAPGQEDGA

Tyrosine-protein kinase ABL2 (Homo sapiens), sequence (P42684 whole entry): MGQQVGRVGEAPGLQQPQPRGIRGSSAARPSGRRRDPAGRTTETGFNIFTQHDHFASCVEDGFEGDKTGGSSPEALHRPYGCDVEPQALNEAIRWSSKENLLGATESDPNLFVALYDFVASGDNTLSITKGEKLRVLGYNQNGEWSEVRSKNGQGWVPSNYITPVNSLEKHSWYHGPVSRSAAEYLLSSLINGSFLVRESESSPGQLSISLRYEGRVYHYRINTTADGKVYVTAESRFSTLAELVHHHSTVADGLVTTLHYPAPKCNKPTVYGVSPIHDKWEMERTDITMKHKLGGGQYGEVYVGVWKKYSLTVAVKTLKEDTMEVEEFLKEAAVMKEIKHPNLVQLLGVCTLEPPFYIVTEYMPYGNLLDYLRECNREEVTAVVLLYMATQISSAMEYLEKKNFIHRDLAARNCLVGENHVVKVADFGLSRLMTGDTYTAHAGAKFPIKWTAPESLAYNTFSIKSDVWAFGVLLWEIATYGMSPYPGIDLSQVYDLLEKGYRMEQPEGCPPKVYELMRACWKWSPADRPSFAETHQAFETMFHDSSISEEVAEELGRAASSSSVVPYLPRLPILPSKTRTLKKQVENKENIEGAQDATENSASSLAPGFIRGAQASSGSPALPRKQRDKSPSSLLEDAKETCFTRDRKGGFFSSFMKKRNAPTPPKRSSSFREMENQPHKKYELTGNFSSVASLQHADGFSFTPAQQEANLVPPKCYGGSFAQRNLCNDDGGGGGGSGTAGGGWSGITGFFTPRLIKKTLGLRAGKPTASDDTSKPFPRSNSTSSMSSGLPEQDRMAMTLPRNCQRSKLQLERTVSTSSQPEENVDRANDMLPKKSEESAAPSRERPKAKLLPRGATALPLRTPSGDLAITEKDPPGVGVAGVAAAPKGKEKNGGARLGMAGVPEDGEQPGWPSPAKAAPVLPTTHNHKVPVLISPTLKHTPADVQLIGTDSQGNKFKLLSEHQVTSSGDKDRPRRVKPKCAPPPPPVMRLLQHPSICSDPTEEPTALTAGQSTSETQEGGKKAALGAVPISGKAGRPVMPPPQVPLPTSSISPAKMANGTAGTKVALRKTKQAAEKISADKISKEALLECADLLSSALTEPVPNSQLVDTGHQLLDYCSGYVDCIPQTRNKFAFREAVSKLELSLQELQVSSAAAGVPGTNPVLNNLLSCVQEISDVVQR
Serine/threonine-protein kinase PAK 6 (Homo sapiens), sequence (Q9NQU5 whole entry, looked up): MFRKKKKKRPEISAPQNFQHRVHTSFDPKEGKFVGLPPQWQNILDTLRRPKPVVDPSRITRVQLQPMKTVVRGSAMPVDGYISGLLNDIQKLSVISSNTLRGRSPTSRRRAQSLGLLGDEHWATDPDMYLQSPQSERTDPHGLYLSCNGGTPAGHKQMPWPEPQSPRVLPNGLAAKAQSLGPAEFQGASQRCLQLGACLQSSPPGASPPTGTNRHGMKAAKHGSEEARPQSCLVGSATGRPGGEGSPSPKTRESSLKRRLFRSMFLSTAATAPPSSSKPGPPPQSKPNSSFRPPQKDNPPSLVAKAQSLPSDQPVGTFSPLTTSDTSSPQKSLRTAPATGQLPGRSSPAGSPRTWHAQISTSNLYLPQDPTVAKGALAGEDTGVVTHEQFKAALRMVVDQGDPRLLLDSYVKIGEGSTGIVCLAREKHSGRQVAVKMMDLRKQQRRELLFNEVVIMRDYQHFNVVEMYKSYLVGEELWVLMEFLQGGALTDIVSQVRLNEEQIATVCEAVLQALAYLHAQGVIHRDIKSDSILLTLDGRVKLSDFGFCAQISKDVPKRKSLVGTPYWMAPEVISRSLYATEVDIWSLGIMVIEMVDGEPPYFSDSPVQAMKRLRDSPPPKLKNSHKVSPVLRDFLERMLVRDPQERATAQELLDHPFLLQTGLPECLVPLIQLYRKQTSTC

Broadly, the inhibition is the change of the read-out against control, counted positive when it falls. Regarding `COc1ccc(-c2nn3ncccc3c2-c2ccnc(Nc3ccc4c(c3)OCCO4)n2)cc1`, the inhibition in [1] was -1.85%; in assay [2], -0.56%; in assay [3] it was 13.9%; in assay [4], 3.27%; in assay [5], 34.6%; in [6] it was 20.9%. Also, the inhibition in assay [7] was determined as 63.3%; in [8] it was 11.9%; in [9], 55%; in assay [10], 2.65%; in assay [11], 32.3%; in assay [12], 2.95%. Besides, the inhibition in assay [13] was determined as 33.3%; in assay [14] it was 2.5%; in assay [15] it was 25.8%; in assay [16] it was 8.08%; in assay [17], 35.2%; in assay [18], 5.47%. Also, the inhibition in [19] is 33.2%; in assay [20] it was 1.61%.

As for `COc1ccc(CNC(=O)c2ccc(-c3cc(-c4nnc(C)o4)ccc3C)cc2)cc1`, the inhibition in assay [1] is 11.5%; in [2], 2.05%; in [3], 0.78%; in [4] it was 2.7%; in [5], 4.47%; in [6], 2.42%. Besides, the inhibition is 5.1% in [7]; 1.38% in assay [8]; 4.42% in assay [9]; 0.75% in [10]; 6.32% in assay [11]; 3.15% in [12]. The inhibition in assay [13] was 5.25%; in assay [14], 4.76%; in assay [15] it was 6.46%; in assay [16] it was 0.25%; in assay [17], -0.53%; in [18], 4.31%. Also, the inhibition in assay [19] amounted to 4.39%; in assay [20], 4.83%.

Turning to `CCCN1CCC(c2ccc(Nc3nc(Nc4cc(F)ccc4C(N)=O)c4cc[nH]c4n3)c(OC)c2)CC1`, the inhibition in assay [1] is -7.38%; in [2] it was 4.38%; in assay [3] it was 6.84%; in assay [4] it was 4.63%; in assay [5] it was 8.82%; in assay [6], 1.91%. In addition, the inhibition in [7] worked out at 7.76%; in assay [8], 3.87%; in assay [9] it was 9.15%; in assay [10], 3.58%; in assay [11], 19.1%; in assay [12] it was 3.53%. The inhibition in assay [13] came out at 8.34%; in assay [14], 1.86%; in [15], 8.95%; in [16] it was 97.5%; in [17], 86.6%; in assay [18], 2.8%. In addition, the inhibition was determined as 5.54% in assay [19] and 17.1% in [20].

On to `COc1cc(Nc2nccc(Nc3ccc4c(C)n[nH]c4c3)n2)cc(OC)c1OC`, for which the inhibition in assay [1] is -1.27%; in assay [2] it was 18.5%; in [3], 67.2%; in assay [4] it was 30.1%; in [5], 78.3%; in assay [6], 28.9%. Moreover, the inhibition in [7] was determined as 75.6%; in assay [8] it was 24.5%; in [9] it was 72.7%; in assay [10], 1.65%; in assay [11] it was 14.3%; in assay [12], 37.6%. In addition, the inhibition in [13] amounted to 83.6%; in assay [14] it was 20.3%; in [15], 69.7%; in assay [16] it was 5.55%; in assay [17], 39.3%; in assay [18], 18.4%. In addition, the inhibition amounted to 69.9% in assay [19] and 0.91% in [20].

`COc1ccc(-c2oc3ncnc(N)c3c2-c2ccc(NC(=O)Nc3cc(C(F)(F)F)ccc3F)cc2)cc1`: the inhibition in [1] is 11%; in [2], 3.15%; in assay [3], 22.9%; in [4], 10.3%; in [5], 58.2%; in assay [6] it was 34.6%. In addition, the inhibition in assay [7] worked out at 76.4%; in assay [8], 33.6%; in assay [9], 76.2%; in assay [10] it was 21.9%; in assay [11], 64.3%; in assay [12], 9.77%. Moreover, the inhibition in assay [13] is 54.4%; in assay [14], 7.54%; in [15], 52.3%; in assay [16], 2.32%; in assay [17], 8.5%; in assay [18], 13.6%. Further, the results for the inhibition in [19] and in [20] were 68.1% and 21.3%, respectively.

Turning to `NS(=O)(=O)c1ccc(Nc2ncc(-c3ccccc3)o2)cc1`, the inhibition worked out at 8.68% in [1]; 4.6% in [2]; 17.8% in assay [3]; 8.3% in [4]; 39.3% in assay [5]; 3.46% in assay [6]. Moreover, the inhibition in [7] came to 40.1%; in [8] it was 4.58%; in assay [9], 28.1%; in [10] it was 3.72%; in assay [11], 17.9%; in [12], 5.61%. The inhibition in assay [13] was 26.6%; in [14] it was 5.37%; in assay [15], 37.9%; in assay [16] it was 1.53%; in assay [17] it was 6.29%; in assay [18] it was 4.93%. Further, the inhibition in assay [19] was 42%; in [20] it was -5.59%.

Regarding `CS(=O)(=O)CCNCc1coc(-c2ccc3ncnc(Nc4ccc(OCc5ccccc5)cc4)c3c2)c1`, the inhibition in assay [1] is -4.66%; in assay [2], 1.64%; in assay [3] it was 0.28%; in [4] it was 4.11%; in [5] it was 4.46%; in assay [6], 1.21%. The inhibition amounted to 1.86% in assay [7]; 2.14% in assay [8]; 4.18% in assay [9]; 1.94% in assay [10]; 4.02% in assay [11]; 3.03% in assay [12]. The inhibition came out at 2.89% in assay [13]; 4.85% in assay [14]; 7.39% in [15]; 2.87% in assay [16]; 9.68% in [17]; 3.06% in [18]. Also, the inhibition is 4.08% in assay [19] and -2.71% in assay [20].

As for `CS(=O)(=O)CCNCc1ccc(-c2ccc3ncnc(Nc4ccc(OCc5ccccc5)c(C(F)(F)F)c4)c3c2)o1`, the inhibition in assay [1] is -6.97%; in assay [2] it was 3.5%; in assay [3], 2.71%; in assay [4] it was 4.04%; in assay [5] it was 4.48%; in [6], 0.91%. For the same compound, the inhibition stood at 0.91% in assay [7]; 2.84% in assay [8]; 2.08% in assay [9]; 2.59% in [10]; 2.46% in assay [11]; 4.02% in assay [12]. In addition, the inhibition is 3.49% in [13]; 5.33% in [14]; 5.35% in assay [15]; 4.27% in assay [16]; 4.07% in [17]; 4.59% in [18]. The values for the inhibition in assay [19] and in assay [20] were 4.76% and -6%, respectively.

Regarding `Fc1ccc(-c2cc(-c3c[nH]nc3-c3ccccn3)ccn2)cc1`, the inhibition in [1] is -4.06%; in [2], 3.42%; in assay [3], 14.4%; in assay [4] it was 7.22%; in [5], 29.8%; in assay [6] it was 4.15%. For the same compound, the inhibition was determined as 28.3% in assay [7]; 5.44% in assay [8]; 16% in [9]; 3.13% in assay [10]; 5.68% in assay [11]; 5.63% in [12]. Further, the inhibition turned out to be 17.4% in assay [13]; 4.06% in assay [14]; 30.4% in assay [15]; 4.07% in assay [16]; 5.67% in [17]; 2.48% in assay [18]. The inhibition was 7.82% in assay [19] and -7.67% in [20].

Take `CCc1nn2ncccc2c1-c1ccnc(NC2CC2)n1`: the inhibition in assay [1] was -4.39%; in [2], 0.71%; in [3], 4.01%; in assay [4], 3.05%; in assay [5] it was 6.43%; in [6], 1.9%. For the same compound, the inhibition in assay [7] is 4.54%; in assay [8], 2.92%; in [9], 7.3%; in assay [10], 0.33%; in assay [11], 1.06%; in [12], 1.02%. Moreover, the inhibition in assay [13] is 4.43%; in assay [14], 5.52%; in [15] it was 6.81%; in [16], 1.99%; in assay [17] it was 5.07%; in assay [18], 2.35%. In addition, the results for the inhibition in [19] and in [20] were 5.86% and -2.55%, respectively.

Consider `Fc1cccc(COc2ccc(Nc3ncnc4sc(-c5ccco5)cc34)cc2Cl)c1`, for which the inhibition in assay [1] was -3.19%; in assay [2], 3.34%; in assay [3] it was 3.39%; in assay [4], 3.3%; in assay [5], 5.3%; in assay [6], 0.31%. Further, the inhibition is 1.04% in assay [7]; 3.83% in assay [8]; 2.01% in assay [9]; 1.83% in assay [10]; 2.74% in assay [11]; 3.33% in assay [12]. Moreover, the inhibition in assay [13] is 3.8%; in [14], 4.81%; in assay [15] it was 8.56%; in [16], 3.35%; in assay [17] it was 4.37%; in assay [18], 4.36%. Further, the values for the inhibition in assay [19] and in assay [20] were 7.39% and -6.97%, respectively.

As to `Clc1ccc(-c2nn3ncccc3c2-c2ccnc(Nc3ccccc3)n2)cc1`, the inhibition is 1.5% in [1]; 2.58% in [2]; 8.98% in [3]; 4.63% in assay [4]; 20.5% in assay [5]; 10.4% in [6]. Besides, the inhibition in assay [7] stood at 45.8%; in [8] it was 5.9%; in assay [9], 36.2%; in assay [10] it was 6.6%; in [11], 30.7%; in [12], 7.15%. Besides, the inhibition in assay [13] is 24.5%; in [14], 3.9%; in assay [15], 27.6%; in assay [16], 2.8%; in assay [17] it was 2.67%; in assay [18], 3.8%. For the same compound, the values for the inhibition in assay [19] and in [20] were 18.2% and -0.26%, respectively.

Take `Cc1ccc2c(-c3ccnc(Nc4ccccc4)n3)c(-c3ccc(F)cc3)nn2n1`: the inhibition is 5.13% in [1]; 3.13% in [2]; 15.7% in [3]; 7.21% in [4]; 36% in assay [5]; 15.1% in assay [6]. The inhibition amounted to 56.4% in assay [7]; 12% in assay [8]; 49.9% in [9]; 4.75% in [10]; 20.2% in assay [11]; 11.5% in [12]. In addition, the inhibition amounted to 42.2% in [13]; 5.24% in [14]; 35.5% in assay [15]; 2.29% in [16]; 5.55% in [17]; 4.61% in assay [18]. Moreover, the inhibition in [19] is 34.1%; in assay [20], -5.33%.
